The campaign covered roughly 310,000 compounds. About 14,000 (4.5%) showed an effect of 50% or more. The effect is printed as a negative number. Shown is part of a subset that was picked to be rich in strong results.
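Further: peak tail current of the secondary pulse compared with the same well before compound.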

Chain of human ether-à-go-go-related gene (hERG) potassium channel (Q12809 whole entry, looked up): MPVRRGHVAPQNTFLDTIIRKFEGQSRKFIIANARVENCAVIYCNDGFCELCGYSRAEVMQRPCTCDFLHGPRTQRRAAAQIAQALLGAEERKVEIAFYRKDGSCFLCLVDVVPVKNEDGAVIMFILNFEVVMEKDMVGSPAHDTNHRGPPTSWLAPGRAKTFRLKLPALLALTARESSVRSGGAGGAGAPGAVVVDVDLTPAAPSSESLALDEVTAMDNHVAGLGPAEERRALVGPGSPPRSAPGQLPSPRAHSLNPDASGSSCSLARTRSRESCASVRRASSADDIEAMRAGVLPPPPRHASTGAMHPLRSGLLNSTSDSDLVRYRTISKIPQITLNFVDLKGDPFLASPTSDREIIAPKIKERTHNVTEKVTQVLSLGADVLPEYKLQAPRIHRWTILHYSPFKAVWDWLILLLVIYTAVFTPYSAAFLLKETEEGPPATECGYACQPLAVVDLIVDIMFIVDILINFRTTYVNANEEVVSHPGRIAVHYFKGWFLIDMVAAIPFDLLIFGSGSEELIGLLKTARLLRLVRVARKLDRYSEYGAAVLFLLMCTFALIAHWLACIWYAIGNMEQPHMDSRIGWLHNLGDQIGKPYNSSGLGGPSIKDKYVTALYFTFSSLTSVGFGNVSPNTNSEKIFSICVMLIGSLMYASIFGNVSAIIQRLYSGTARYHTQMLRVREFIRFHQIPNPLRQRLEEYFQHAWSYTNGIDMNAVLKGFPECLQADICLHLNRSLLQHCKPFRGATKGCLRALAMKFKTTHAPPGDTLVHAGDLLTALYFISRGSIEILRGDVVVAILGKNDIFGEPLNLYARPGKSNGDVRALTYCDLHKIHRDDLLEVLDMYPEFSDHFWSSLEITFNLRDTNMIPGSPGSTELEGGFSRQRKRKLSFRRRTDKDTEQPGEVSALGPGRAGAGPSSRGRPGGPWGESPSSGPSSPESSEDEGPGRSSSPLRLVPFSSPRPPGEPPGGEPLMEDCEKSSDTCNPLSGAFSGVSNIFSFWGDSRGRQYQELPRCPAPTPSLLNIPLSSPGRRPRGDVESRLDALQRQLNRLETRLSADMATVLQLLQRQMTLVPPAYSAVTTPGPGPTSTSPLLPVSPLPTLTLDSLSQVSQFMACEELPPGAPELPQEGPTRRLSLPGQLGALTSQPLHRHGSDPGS

The assay has as its target human ether-à-go-go-related gene (hERG) potassium channel (human, UniProt Q12809). The experiment in a line: primary screen, population patch clamp on CHO cells stably expressing hERG; higher = less effect of the substance.
In the case of `CC(Oc1ncnc2ccccc12)C(=O)Nc1cccc(S(=O)(=O)N2CCOCC2)c1` (centres unmarked), the “hERG current change (%, negative = inhibition) at 10uM” value is -11.3%.

Turning to `Cc1ccc(SC[C@H](c2ccccc2)N2CCN(CCc3ccccc3)CCC2=O)cc1`, the “hERG current change (%, negative = inhibition) at 10uM” value was -74.7%.

Take `COc1ccc(CN(C)CC(=O)Nc2ccc(SC(F)F)cc2)cc1OC`: the “hERG current change (%, negative = inhibition) at 10uM” value is on record as -76.2%.

Regarding `O=C(NC1CCCCC1)c1ccc(OC2CCN(Cc3ccccn3)CC2)cc1`, the “hERG current change (%, negative = inhibition) at 10uM” value is -16%.

With `O=C(CN1CCN(S(=O)(=O)c2ccc(Cl)cc2)CC1)NC1CC1`, the “hERG current change (%, negative = inhibition) at 10uM” value was 1.82%.

Turning to `CCCCCNC(=O)c1ccc2c(c1)ncn2-c1ccc(OC)cc1`, the “hERG current change (%, negative = inhibition) at 10uM” value is -64%.

Consider `Cn1c2ccccc2c2nnc(NN)nc21`, for which the “hERG current change (%, negative = inhibition) at 10uM” value is recorded as 12.2%.

As to `N#Cc1cc2c(nc1SCC(=O)Nc1ccc(Cl)cc1)C1CCN2CC1`, the “hERG current change (%, negative = inhibition) at 10uM” value is recorded as -7.69%.

Consider `Cc1cc(S(=O)(=O)NCC(C)C)ccc1OCC(=O)NCC1CCCO1` (centres unmarked), for which the “hERG current change (%, negative = inhibition) at 10uM” value was 8.03%.

Take `O=C(CSc1ccc(Cl)cc1)N/N=C/c1ccc([N+](=O)[O-])o1`: the “hERG current change (%, negative = inhibition) at 10uM” value was -12.5%.

In the case of `CN(C)c1ccc(CNc2ncc(Br)cc2Br)cc1`, the “hERG current change (%, negative = inhibition) at 10uM” value is -3.62%.

Regarding `CCOc1cc(CN2CCCCC2)ccc1OC`, the “hERG current change (%, negative = inhibition) at 10uM” value is given as -8.28%.

As to `Cc1ccc(Nc2nc(-c3ccc(F)cc3)cs2)nc1`, the “hERG current change (%, negative = inhibition) at 10uM” value was found to be 17.1%.

Regarding `CCCCN(CC)CCNC(=O)c1cc2c(-c3ccccc3F)nn(C)c2s1`, the “hERG current change (%, negative = inhibition) at 10uM” value is -66.7%.

In the case of `O=C(CSc1ccc2nnc(-c3ccccn3)n2n1)N1CCN(c2ccccc2)CC1`, the “hERG current change (%, negative = inhibition) at 10uM” value is given as -86.7%.

Consider `CCN(CC(=O)NCc1cccs1)S(=O)(=O)c1ccc([N+](=O)[O-])cc1`, for which the “hERG current change (%, negative = inhibition) at 10uM” value is -68.2%.

Turning to `Cc1ccc(S(=O)(=O)NCc2ccc(C(=O)NCCCN3CCN(C)CC3)cc2)cc1`, the “hERG current change (%, negative = inhibition) at 10uM” value is recorded as 19.3%.

As for `COC(OC)c1ccc(C#N)c(SCc2ccccc2)n1`, the “hERG current change (%, negative = inhibition) at 10uM” value is reported as 4.03%.

For the compound `CCN(C(=O)COC(=O)c1ccccc1NCCO)C1CCS(=O)(=O)C1` (centres unmarked), the “hERG current change (%, negative = inhibition) at 10uM” value was -5.97%.

For `Cc1ccc(NC(=O)COC(=O)CCc2c[nH]c3ccccc23)c(C)c1`, the “hERG current change (%, negative = inhibition) at 10uM” value came to 9.87%.

Take `CC(=O)N=c1c(C#N)cc2c(=O)n3cccc(C)c3nc2n1Cc1ccco1`: the “hERG current change (%, negative = inhibition) at 10uM” value is -35.3%.

In the case of `Nc1ccccc1-c1nnc(-c2ccccc2N)n1N`, the “hERG current change (%, negative = inhibition) at 10uM” value is 8.38%.

Take `CS(=O)(=O)Nc1ccc(C(=O)Nc2ccccc2-c2ccccc2)cc1`: the “hERG current change (%, negative = inhibition) at 10uM” value is on record as -65.9%.

In the case of `CC1CCN(CCCCOc2ccccc2F)CC1.O=C(O)C(=O)O`, the “hERG current change (%, negative = inhibition) at 10uM” value is -13.3%.

Take `CCOC(=O)C1(CC2CC2)CCN(C(=O)c2cc(OC)nc3ccccc23)CC1`: the “hERG current change (%, negative = inhibition) at 10uM” value was -12.9%.

For `COc1cc(/C=C(/NC(=O)c2ccccc2)C(=O)N2CCOCC2)c([N+](=O)[O-])cc1OC`, the “hERG current change (%, negative = inhibition) at 10uM” value is recorded as -3.92%.

For `Br.CCc1ccc(C2=CSC3=NCCN23)cc1`, the “hERG current change (%, negative = inhibition) at 10uM” value is reported as -14.7%.

Regarding `COc1cccc(S(=O)(=O)NC2CCN(C#N)C2)c1` (centres unmarked), the “hERG current change (%, negative = inhibition) at 10uM” value is listed as 9.23%.

As to `CCOC(=O)N1CCC(NC(=O)c2cn(-c3ccc(OC)cc3)c(=O)c3ccccc23)CC1`, the “hERG current change (%, negative = inhibition) at 10uM” value is reported as -6.75%.

In the case of `N#Cc1ccc(Oc2ccc(S(=O)(=O)N3CCCCC3)cn2)cc1`, the “hERG current change (%, negative = inhibition) at 10uM” value was -24.7%.

As for `CC(C)C(OC(=O)c1ccco1)C(=O)NCc1cccs1` (centres unmarked), the “hERG current change (%, negative = inhibition) at 10uM” value was -0.362%.

As for `CC(=O)C[C@@H](O)CC(=O)[C@H]1OC(=O)CCCCCCc2ccccc21`, the “hERG current change (%, negative = inhibition) at 10uM” value is listed as -2.65%.

Consider `N#Cc1ccccc1NC(=O)COC(=O)C1CCN(C(=O)c2ccc(Cl)cc2)CC1`, for which the “hERG current change (%, negative = inhibition) at 10uM” value is -62.5%.

With `CC(C)NC(=O)c1ccc(CN2CCC(Cc3ccccc3)CC2)cc1`, the “hERG current change (%, negative = inhibition) at 10uM” value amounted to -37.2%.

As for `COc1ccc(NC(=O)C2CCN(C(=O)c3cccs3)CC2)cc1`, the “hERG current change (%, negative = inhibition) at 10uM” value was found to be -12.4%.

On to `O=C(NCCN1CCOCC1)c1cccc(NS(=O)(=O)c2ccc(Br)cc2)c1`, for which the “hERG current change (%, negative = inhibition) at 10uM” value is -34.3%.

Consider `CC(C)N(C(=O)N1CCC(c2nc(-c3ccncc3)no2)CC1)C(C)C`, for which the “hERG current change (%, negative = inhibition) at 10uM” value is -15.3%.

For `O=C(Nc1cccc(Cl)c1)OCc1cncs1`, the “hERG current change (%, negative = inhibition) at 10uM” value was -2.42%.

Regarding `COc1ccc(NS(=O)(=O)c2cccc(NC(=O)NC3CCCCC3)c2)cc1`, the “hERG current change (%, negative = inhibition) at 10uM” value was determined as -4.21%.

Regarding `Cc1ccc(C(=O)OCCc2sc[n+](Cc3ccccc3)c2C)cc1.[Cl-]`, the “hERG current change (%, negative = inhibition) at 10uM” value is -70.1%.

With `CCC(=O)c1ccc(OCC(O)CNC(C)c2ccccc2)cc1` (centres unmarked), the “hERG current change (%, negative = inhibition) at 10uM” value was -14.7%.

The values are drawn from paper PMC4336329 (PLoS ONE, 2015).
